Test results: ChEMBL document CHEMBL3988442, “University of Dundee, Small-Polar-MMV Screening Library” (2021)

Legend:
[1] = biological target: T1, Aspartate--tRNA(Asp/Asn) ligase (Mycobacterium tuberculosis (strain ATCC 25618 / H37Rv)) (UniProt P9WFW3); test: Assay for Asp RNA synthetase-1 from Mycobacterium tuberculosis; format: functional; parameters: scale not given: direction of the effect not stated beside the values; settings: 30 µM; further: in the data most compounds retested in dose-response had high values
T1 sequence (whole entry): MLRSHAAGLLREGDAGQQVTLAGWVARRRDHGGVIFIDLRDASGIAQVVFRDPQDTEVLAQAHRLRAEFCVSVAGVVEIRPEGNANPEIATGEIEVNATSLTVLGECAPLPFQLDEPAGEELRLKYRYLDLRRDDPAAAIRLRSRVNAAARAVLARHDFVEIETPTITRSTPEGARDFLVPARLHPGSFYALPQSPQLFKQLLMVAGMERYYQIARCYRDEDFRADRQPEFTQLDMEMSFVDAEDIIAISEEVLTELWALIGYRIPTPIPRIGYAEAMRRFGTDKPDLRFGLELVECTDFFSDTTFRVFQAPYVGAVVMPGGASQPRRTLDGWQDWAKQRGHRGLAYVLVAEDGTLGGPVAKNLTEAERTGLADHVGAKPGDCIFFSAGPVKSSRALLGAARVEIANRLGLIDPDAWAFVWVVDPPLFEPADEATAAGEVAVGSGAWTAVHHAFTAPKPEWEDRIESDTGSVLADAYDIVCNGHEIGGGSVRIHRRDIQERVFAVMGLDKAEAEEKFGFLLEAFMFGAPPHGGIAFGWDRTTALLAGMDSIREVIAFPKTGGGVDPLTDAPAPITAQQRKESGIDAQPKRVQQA

[2] = biological target: Shiga toxin 2 (Escherichia coli O157:H7) (UniProt P09385+P09386); test: E. coli 0.157:H7 Shiga Toxin SOP - stx2 screening assay; format: functional; parameters: scale not given: direction of the effect not stated beside the values; settings: 30 µM

Row | SMILES | Percent Effect [1] | Percent Effect [2]
1 | Cc1cc(-c2cnc(N3CCNC(=O)C3)nc2-c2cccnc2C)on1 | -4.46% | -9.56%
2 | Cc1cc(C)c(CNC(=O)C2CCCN(c3cnccn3)C2)c(=O)[nH]1 (configuration not stated) | -0.345% | 30.7%
3 | Cn1cc2c(n1)C(CNC(=O)Cc1ccsc1)OCC2 (configuration not stated) | -0.539% | -23.6%
4 | O=C(C1SCCc2sccc21)N1CCC(O)CC1 (configuration not stated) | 5.25% | -25.1%
5 | Cn1nc(C2CCCN(Cc3ccsc3)C2)c2nccnc21 (configuration not stated) | -2.96% | -14.3%
6 | Cc1cc(C(=O)N2CCN(C(=O)Cc3ccccn3)CC2)c(C)s1 | 2.55% | 7.06%
7 | CC(C)NC(=O)c1nnn(-c2cccc(C(F)(F)F)c2)c1C1CC1 | -2.65% | 8.87%
8 | O=C1CC(c2ccc(C(=O)O)cc2)c2ncn(-c3cccc(F)c3)c2N1 (configuration not stated) | 7.81% | -17.3%
9 | CN1CCOC(CNCCc2ccccn2)C1 (configuration not stated) | -3.97% | -10.7%
10 | c1cnn(CC2CCCN2c2ncnc3sccc23)c1 (configuration not stated) | 5.36% | 26.3%
11 | CS(=O)(=O)CC(=O)N1C[C@@H]2COC[C@]2(c2nnc(C3CC3)o2)C1 | -1.72% | -40.1%
12 | COc1nn(C)c2c1CCCN(C(=O)c1ccccc1)C2 | -0.268% | -9.13%
13 | CCC(=O)N1CCC(Cc2nccnc2Nc2ccccn2)CC1 | -0.309% | 11.3%
14 | c1cnc(-c2cnc(N3CCSCC3)nc2C2CCCO2)cn1 (configuration not stated) | 6.48% | 13.6%
15 | COc1ccc(OC)c(NC(=O)N2CCCC2c2ccco2)c1 (configuration not stated) | -4.36% | 0.199%
16 | O=C(NCCCN1CCOCC1)c1cc(-c2ccc3c(c2)CCO3)n[nH]1 | -2.27% | -67.7%
17 | CN(Cc1ccsc1)C(=O)CS(=O)(=O)Cc1ccc(Cl)c(Cl)c1 | 3.95% | 41.2%
18 | Cc1ccc(N2CCCC(NCc3ccc(C)o3)C2)nn1 (configuration not stated) | -0.626% | -32.5%
19 | Cc1ncncc1C(=O)Nc1cnn(CC(=O)NC2CCCC2)c1 | -6.25% | -10.6%
20 | COc1ccc(C2=CCN(C(=O)CN(C)Cc3ccoc3)CC2)cc1 | -8.11% | -67.5%
21 | CC(NC(=O)NCc1cc[nH]n1)c1ccc2c(c1)CCC(=O)N2 (configuration not stated) | -1.15% | -11.9%
22 | OC(CNCCn1cccn1)c1ccc2c(c1)OCCO2 (configuration not stated) | -4.48% | 3.64%
23 | Fc1cccc(CN2CCO[C@H]3[C@@H](OCc4ccccn4)CC[C@@H]32)c1 | 0.564% | -1.04%
24 | Cc1ccc(CN(C)CC(=O)NC2(C)CCS(=O)(=O)C2)cc1 (configuration not stated) | 1.84% | -25.3%
25 | CCS(=O)(=O)N1C[C@@H](OCc2cccnc2)[C@H]2OCCC[C@H]21 | 3.4% | 5.21%
26 | O=C(c1ccsc1)N1CCOC2(CCN(Cc3cccnc3)CC2)C1 | 0.932% | -9.41%

Row | SMILES | Percent Effect [1] | Percent Effect [2]
27 | CCn1cnnc1CNC(=O)NC(C)C(C)C (configuration not stated) | -2.43% | 7.89%
28 | Cc1nn(CC(=O)N2CCC(Nc3cccnn3)CC2)c(C)c1Cl | -1.63% | -23.6%
29 | NC(=O)C1(c2cnccn2)CCCN1Cc1cc2ccccc2o1 (configuration not stated) | 3.17% | 11.4%
30 | Cc1ccc(C2(CN3CCCC3)CCNCC2)nc1 | -4.12% | -12%
31 | OC(COc1ccc(F)cc1)CN1CCC(Cn2cccn2)CC1 (configuration not stated) | 1.46% | -35.3%
32 | CC(C)OCCCNC(=O)CN1CCC(N2CCN(C)C2=O)CC1 | -3% | -14.1%
33 | Cc1ccccc1CC(=O)N(C)C1CCCC1 | -6.33% | -21%
34 | CC(=O)N1CCN(C(=O)CCOc2ccc(C(C)C)cc2)CC1 | -2.21% | 38.9%
35 | COCC(=O)N1CCC2(CCN(Cc3ccccn3)CC2)CC1 | 6.21% | -8.31%
36 | O=C(c1ccncc1)N1CCC(c2nc(O)cc(-c3ccncc3)n2)C1 (configuration not stated) | -0.574% | 1.62%
37 | CN(C)S(=O)(=O)N1CCCC1CC(=O)c1cccs1 (configuration not stated) | 2.35% | -10.2%
38 | Cc1[nH]/c(=N\C(=O)c2csc(NC3CC3)n2)sc1C | -4.09% | 7.35%
39 | O=C(NCCN1CCOCC1)c1ccc(-n2ccc3ccccc32)s1 | 3.45% | -47.9%
40 | CC(=O)N(C)c1nc(CN2CCOC(Cn3cccn3)C2)cs1 (configuration not stated) | 3.18% | -10.3%
41 | COc1ccccc1C(O)CNCc1c(C(C)C)nn(C)c1N(C)C (configuration not stated) | -6.86% | 9.26%
42 | CCc1nc(CN2CCCN(c3nc4ccccc4o3)CC2)no1 | 5.41% | -69.6%
43 | COCC(=O)N1Cc2cnc(Cc3ccc(OC)cc3)nc2C1 | 2.73% | -8.2%
44 | Cn1ccc(CN2CCC(c3ccccc3)CC2)cc1=O | 4.58% | -3.12%
45 | C1CC1c1nsc(N2CCN(C3CC3)CC2)n1 | 2.04% | -7.43%
46 | Cc1ccoc1C(=O)N1CCO[C@H]2[C@H](OCC3CCOCC3)CC[C@@H]21 | -4.72% | -15.8%
47 | COc1ccc(CN(C)CC(=O)NC2(C)CCS(=O)(=O)C2)cc1F (configuration not stated) | 10.4% | -2.83%
48 | Cc1nc(CN(C)C2CCN(Cc3nc4ccccc4s3)C2)no1 (configuration not stated) | -0.253% | 0.376%
49 | O=C(Cc1cccc(F)c1)NCCNCc1ccc2c(c1)CCO2 | -0.182% | -76.4%
50 | CS(=O)(=O)N1CCOCC2(CCN(C(=O)c3cccnc3)CC2)C1 | -2.76% | -13.1%
51 | CC(CC#N)NC(=O)c1cc(Br)c2c(c1)OCCO2 (configuration not stated) | -8.16% | -5.44%
